# Screening data (PubChem BioAssay)
# VHR inh abs – VHR1 phosphatase inhibitors, primary screen, biochemical, absorbance, uHTS; AID 1654, 2009; inhibition, % at 13.3 µM; recombinant VHR phosphatase, pNPP absorbance; 0.52% of 290,000 active; Dual specificity protein phosphatase 3 (Homo sapiens), P51452; in the data active = inhibition above about 50%
# Target sequence (P51452 whole entry, looked up): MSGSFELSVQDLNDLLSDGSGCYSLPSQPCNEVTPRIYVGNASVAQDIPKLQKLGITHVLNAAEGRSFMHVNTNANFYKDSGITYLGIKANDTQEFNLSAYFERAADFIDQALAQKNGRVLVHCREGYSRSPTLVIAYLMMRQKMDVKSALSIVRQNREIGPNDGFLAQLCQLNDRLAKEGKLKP
# MazF activator – activators of E. coli MazEF toxin-antitoxin RNase, primary screen, biochemical, fluorescence, uHTS | FAM/BHQ RNA-DNA oligo cleavage fluorescence, 5 h | activation, % at 20 µM | 0.32% of 350,000 active | AID 504720, 2011; in the data active = activation above about 50%
# Target sequence (P0AE70 whole entry, looked up): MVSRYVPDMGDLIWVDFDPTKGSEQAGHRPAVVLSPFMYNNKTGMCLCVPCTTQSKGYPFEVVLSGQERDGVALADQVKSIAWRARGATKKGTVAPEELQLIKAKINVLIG
# Anthrax LF inh2 – Bacillus anthracis LF protease inhibitors, primary screen, biochemical, multiplex microsphere, MLPCN library. multiplex microsphere protease cleavage assay. inhibition, % at 10 µM. 0.12% of 360,000 active; also: plate controls were buffer without enzyme for full effect and enzyme alone for no effect
# BoNT F protease – BoNT/F light chain protease inhibitors, primary screen, biochemical, flow cytometry, MLPCN library. Botulinum neurotoxin type F light chain protease (Clostridium botulinum). Multiplex microsphere protease cleavage assay. inhibition, % at 10 µM. 0.22% of 360,000 active; in the data active = inhibition above about 35%, passing the limit was not always enough; inconclusive = no clear call, values can overlap the other calls; also: plate controls were buffer without enzyme for full effect and enzyme alone for no effect
# Autofluor counter – counter-screen for toxin protease inhibitors: compound fluorescence; compound autofluorescence counterscreen, microsphere flow cytometry; hits give high values; fluorescence intensity (test concentration not listed); 3.1% of 360,000 active; in the data active = fluorescence intensity above about 16000; inconclusive = no clear call, values can overlap the other calls
# BoNT-A LC inh2 – BoNT/A light chain protease inhibitors, primary screen, biochemical, flow cytometry, MLPCN library; Botulinum neurotoxin type A light chain protease (Clostridium botulinum A str. ATCC 3502); multiplex microsphere protease substrate cleavage; inhibition, % at 10 µM; 0.17% of 360,000 active; also: plate controls were buffer without enzyme for full effect and enzyme alone for no effect
# Active calls of the source: *; i = inactive; ? = inconclusive; · = no result shown. Shown are actives, neighbours in structure and some others; about 4% of the full set was active somewhere. Rule as the data show it, unless noted: active = inhibition above about 30%; inconclusive = no clear call, values can overlap the other calls; inactive = below that.
SMILES,VHR inh abs,MazF activator,Anthrax LF inh2,BoNT F protease,Autofluor counter,BoNT-A LC inh2
Cn1c(Cc2ccccc2)nnc1SCC(=O)NC1CCCCC1,-2,-3,-10,1,2557,0
COc1ccc(OC)c(N(CC(=O)Nc2ccccc2C(=O)NCc2ccco2)S(C)(=O)=O)c1,14,2,-4,2,8017,-1
CCOC(=O)N1CCC(NC(=O)C2CCN(C(=O)N3CC(C)Oc4ccc(C)cc43)CC2)CC1 (stereo not given),4,3,0,-3,9229,0
COc1ccc2c(c1)O/C(=C\c1sccc1C)C2=O,30,1,1,40*,2448,12
CCOC(=O)C(C)Sc1nc2c(c(-c3cccs3)c1C#N)CCC2 (stereo not given),-8,-25,10,-2,2306,24
CCN1CCc2c(sc(NC(=O)c3ccc4ccccc4c3)c2C(N)=O)C1,10,·,-5,-2,6523,-3
COc1cccc(OCCCn2cc(/C=C3/C(=N)N4C=C(C)SC4=NC3=O)c3ccccc32)c1,-4,-24,5,-45,24218*,50*
CCN(CC)CCCNS(=O)(=O)c1ccc(OC)cc1,6,-2,-1,-4,17061*,?
O=C(c1ccccc1C(F)(F)F)N1CCN(S(=O)(=O)c2ccccc2)CC1,2,4,2,1,19835*,1
CCN1CCN(C(=O)c2ccc3c(=O)n(C4CCCC4)c(=S)[nH]c3c2)CC1,21,5,-9,2,9141,0
CC(C)CC1Nc2ncnc(N3CCOCC3)c2N(Cc2ccccc2)C1=O (stereo not given),·,8,0,-11,4402,-1
Cc1ccc(-c2nnn(CC(=O)N(CC(=O)NC3CCCC3)c3cnc4ccccc4c3)n2)o1,3,-5,-1,0,20315*,1
COC(=O)c1cc(OC)c(OC)cc1NC(=O)Cn1nnc(-c2ccccc2Cl)n1,10,-1,-2,-5,24177*,-2
O=S(=O)(c1cccc(Cl)c1)N1CCCC1,-23,1,-1,-2,24145*,-1
CCc1ccc(C2CC(=O)N3CN(c4ccccc4)CSC3=C2C#N)cc1 (stereo not given),15,2,-1,2,6104,1
Cc1ccc(S(=O)(=O)NCCOc2nc(N(C)C)nc(N3CCOCC3)n2)cc1,-8,-10,0,-5,4571,0
Cc1ccc(C#N)c(SCc2cccc(Br)c2)n1,·,-7,24,?,3588,2
COc1cccc(C2=NOC(C(=O)Nc3cccc(C(C)=O)c3)C2)c1 (stereo not given),21,-15,-3,11,19143*,9
CCOc1ccccc1C1CC(=O)Nc2cc3c(cc21)OCCO3 (stereo not given),-13,-8,-2,-4,16905*,-3
O=S(=O)(c1cccc(-c2nnc(-c3cccnc3)o2)c1)N1CCCCC1,22,7,0,1,19643*,?
CCOc1cc(NC(=S)NCC(C)C)c(OCC)cc1NC(=O)c1ccco1,51*,7,0,-11,2554,-1
Cc1nc2ccccc2n1/N=C/c1ccc([N+](=O)[O-])s1,-7,49,6,4,2688,12
Cc1nonc1NC(=O)CSc1nc2ccc(Cl)cc2[nH]1,36,5,-10,-4,3455,0
CO/N=C/c1cc([N+](=O)[O-])ccc1Sc1ccc(C)cc1,30,-9,-1,2,21195*,?
COc1cccc(N(CC(=O)NC(C)(C)C)C(=O)C2CSC(=O)C2)c1 (stereo not given),36,3,-1,0,20419*,1
COc1ccccc1S(=O)(=O)N(C)C[C@H]1OCc2cn(nn2)CCCC(=O)N([C@@H](C)CO)C[C@@H]1C,·,10,-2,-4,4022,0
O=C(NCC(F)(F)F)Nc1ncccn1,28,6,0,-12,4093,0
CCOc1cc(/C=N/NC(=O)CN(CCc2ccccc2)S(=O)(=O)c2ccc(NC(C)=O)cc2)ccc1O,-7,-1,-2,-14,2514,-1
COCCOC(=O)c1c(NC(=O)CN2CCOCC2)sc(C(N)=O)c1C,-1,6,1,-4,3101,1
